# Read-outs that look alike come from different tables or passages of the source.
# Assays:
# Parameters in all cases: species or system human, MV4-11 + K-562 + COLO205 + SK-N-BE2 + OVCAR-8
# [1] = system: CDK1; settings: read-out: apparent Kd; compound concentrations:100 nM and 1000 nM (sheet 'Samples'); n = 1
# [2] = system: PYGL; settings: read-out: apparent Kd, n = 1
# [3] = system: ADCK1; settings: read-out: apparent Kd; compound concentrations:100 nM and 1000 nM (sheet 'Samples'); n = 1
# [4] = system: ADRBK1; settings: read-out: apparent Kd; compound concentrations:100 nM and 1000 nM (sheet 'Samples'); n = 1
# [5] = system: PIK3CA; settings: read-out: apparent Kd; compound concentrations: 100 nM and 1000 nM (sheet 'Samples'), CATDS: 0.187165726463497; n = 1
smiles,measurement,setting,value
Nc1c(C(=O)c2ccccc2)cnn1-c1ccc(F)cc1 [RO1151246-000],potency estimated from few doses,[1],1.88 µM
COc1ccc(C2=C(c3cn(C)c4ccccc34)C(=O)NC2=O)cc1OC [RO3206363-000],potency estimated from few doses,"[2]; compound concentrations: 100 nM and 1000 nM (sheet 'Samples'), CATDS: 3.1878798319940699E-2",1.85 µM
Fc1ccc(-c2ncn(C3CCNCC3)c2-c2ccnc(Oc3ccc4c(c3)OCO4)n2)cc1 [SB-250715],potency estimated from few doses,[3],1.85 µM
same,potency estimated from few doses,[4],2.15 µM
same,potency estimated from few doses,[2]; compound concentrations:100 nM and 1000 nM (sheet 'Samples'),1.99 µM
COc1ccc(-c2nn3ncccc3c2-c2ccnc(Nc3ccc4c(c3)OCCO4)n2)cc1 [GW827106X],potency estimated from few doses,[5],0.172 µM
